# PubChem BioAssay AID504466 (National Center for Advancing Translational Sciences (NCATS), 2011)
# Hit rate of the full screen: of about 330,000 compounds, about 4,200 (1.3%) were called active. Not shown: some 6% with an inconclusive outcome. Many of the other results were omitted from the sample, so actives are more common in it than they were. A number with no mark means an inactive call. Calls follow the shape of the dose curve; as a rule, active = well fitted activation curve with a large enough effect; inconclusive = small, poorly fitted or top-dose-only effect; inactive = no such curve, though single readings can be large or run the other way.
# Assay: qHTS screen for small molecules that induce genotoxicity in human embryonic kidney (HEK293T) cells expressing luciferase-tagged ELG1; also: nearly all actives have a fitted effect of over 60% in size; as to activity change, positive = activation: % of control where 0% means no effect
# Settings: HEK293T ELG1-luciferase reporter, luminescence, 16 h; series mostly up to 46 µM; activity change, positive = activation: at the top concentration
# Description: NIH Molecular Libraries Probe Production Network [MLPCN] NIH Chemical Genomics Center [NCGC] MLPCN Grant: 1 R03 MH092164-01 Assay Provider: Kyungjae Myung, NHGRI, NIH Keywords: MLPCN, qHTS, NCGC, genotoxicity, cancer Assay Overview: Cancer cells divide rapidly compared to normal cells in the body. During cell division, cancer cells need to duplicate their genome by DNA replication. The failure of genome duplication leads to cancer cells' death. Therefore, inhibitors of DNA replication could specifically kill cancer cells. Based on this concept, many chemotherapeutic agents were developed and have been used to treat cancer patients. However, there are a limited number of agents available in the clinical setting, and some of those that do exist have low efficacy and severe side effects. Therefore, if we can find the compounds that effectively block DNA replication either by directly damaging DNA or by inhibiting other cellular mechanisms, the options for cancer treatment will be broadened. With this in mind, we developed a quantitative high-throughput ELG1-luciferase reporter gene assay. Since the level of human ELG1 protein is enhanced in response to genetic stresses, increases in luciferase activity can be used to identify compounds that cause genetic stress.
# Assay Protocol Summary: For genotoxicity screening, 2,000 cells in 5 uL/well were dispensed into white, solid-bottom 1536-well plates using a solenoid-based dispenser. Following transfer of 23 nL compound or DMSO vehicle by a pin tool, the plates were incubated 16 hr at 37 °C and 5% CO2. 5 ul ONE-Glo (Promega) was then added to each plate and following a 30 min incubation at room temperature, luciferase activity was quantified on a ViewLux CCD-based plate reader.
# Potency is read from the fitted curve at half-maximal effect.
Structure (SMILES),Potency,"activity change, positive = activation [%]"
CCC(=O)c1ccc(OCC(=O)N2CCN(CC(=O)Nc3ccc(C)cc3)CC2)cc1,,-1
COc1ccc(C2CC(c3cccs3)=NN2c2nc(C)c(C(C)=O)s2)cc1OC (stereo not given),20.6 µM (active),
c1cc2c(cc1C1OCC3C(c4ccc5c(c4)OCO5)OCC13)OCO2 (stereo not given),,-2.92
C[C@]12CC[C@H](O)CC1=C([N+](=O)[O-])CC1C2CC[C@@]2(C)C1CC[C@@H]2O (stereo not given in full),,0.441
Oc1ccc2c3c1OC1[C@H](O)CC[C@@]4(O)[C@@H](C2)N(CC2CC2)CC[C@]314 (stereo not given in full),inactive,
CN(C)C(=O)Oc1ccc2c(c1)O/C(=C\c1ccccc1)C2=O,20.6 µM (active),
CC[C@H]1CN2CCc3cc(OC)c(OC)cc3[C@@H]2C[C@@H]1C[C@H]1NCCc2cc(OC)c(OC)cc21,,-16.4
O=C(OCC(=O)c1cccs1)C1=COCCO1,18.4 µM (active),
COC(=O)[C@@H]1C(OC(=O)c2ccccc2)CC2CCC1N2C (stereo not given in full),,-3.24
O=C(/C=C/c1cccs1)c1cc(Cl)ccc1OC(=O)N1CCOCC1,,-27.3
O=C(OCCN1CCOCC1)C1(c2ccccc2)CCCC1,,-5.98
CCOC(=O)c1c(-c2ccccc2)oc2ccc(OC(=O)N(C)C)cc12,,-10.6
CN(C)C(=O)Oc1ccc(OCc2cccc[n+]2C)cc1,,-2.07
CC[N+](C)(CC)CCC[n+]1c(-c2ccccc2)c2cc(N)ccc2c2ccc(N)cc21,,-41.2
COC1=CC=C2[C@H]3Cc4ccc(OC)c5c4[C@@]2(CCN3C)C1O5 (stereo not given in full),,-0.142
